Several values for one entry are separate records, joined by “and”; a condition that tells them apart may be missing. Equal entries are not always repeated. The panel holds about 83,000 compounds, 20% with a hit somewhere; the sample as a whole holds those more often.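 How to read the values: 0–100, growth inhibition (40 = 60% inhibited); 0, no net growth; -100 to 0, cell death (-40 = 40% of starting cells died; -100 = all dead).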 Activity calls are given as the source filed them. The calls were made as follows: active = growth percent below 10; inactive = the rest.

The assay deals with TK-10 renal. As to the kind of experiment: NCI-60 one-dose screen, 48 h (100 = growth as untreated, 0 = no growth, -100 = all killed). Particulars: 10 µM unless noted.
Consider `COc1cc(CC2c3cc(OC)c(OC)cc3CCN2C)c(Oc2cc3c(cc2OC)-c2c(O)c(OC)cc4c2C(C3)N(C)CC4)cc1OC` (stereo not drawn), for which the growth was -10.6% [100 µM] (active) and -93% [100 µM] (active).
With `CC(O)c1cc2c(s1)C(=O)c1c(C(C)O)csc1C2=O` (stereo not drawn), the growth is -20.6% [100 µM] (active) and -88.8% [100 µM] (active).
With `O=C1c2c(O)ccc(O)c2C(=O)c2c(NCCNC(=O)C(O)C(O)C(O)C(O)CO)ccc(NCCNC(=O)C(O)C(O)C(O)C(O)CO)c21` (stereo not drawn), the growth was -82.4% [100 µM] (active) and -95.9% [100 µM] (active).
Regarding `CCOc1cc2c(cc1O)/C(=N\N)C[C@@H]1[C@@H]2CC[C@]2(C)[C@@H](O)CC[C@@H]12`, the growth was 36.7% [100 µM] (inactive) and -97% [100 µM] (active).
Regarding `CC(=O)NC(CS/N=N/c1nc[nH]c1C(N)=O)C(=O)O` (stereo not drawn), the growth was 7.53% [100 µM] (active) and 4.2% [100 µM] (active).
As for `N#C/C(=C\c1ccccc1)C(=O)Nc1nnc(-c2ccccc2)o1`, the growth is 88.2% [100 µM] (inactive) and 4.58% [100 µM] (active).
Regarding `CCCCOC(=O)C1CC[C@H]2[C@@H]3CCc4cc(OC(=O)c5cccc6c(=O)c7ccccc7[nH]c56)ccc4[C@H]3CC[C@]12C` (stereo partly drawn), the growth was -100% [50 µM] (active).
Regarding `O=C1N(c2ccccc2)N=C2c3ccncc3C3=NN(c4ccccc4)C(=O)C123` (stereo not drawn), the growth is 70.4% [100 µM] (inactive) and -59.4% [100 µM] (active).

Values taken from PubChem BioAssay (NCI).
